Screening data: PubChem BioAssay, several laboratories
PostGolgi ctrl: yeast control strain growth, post-Golgi counter-screen; efflux-deficient yeast background strain, growth absorbance A615, 16 h; inhibition, % at 10 µM; actives 5% (n = 98,000); AID 738
PostGolgi yeast: growth inhibition of a yeast mutant, post-Golgi transport screen; post-Golgi transport phenotypic cell assay; inhibition, % at 10 µM; actives 0.9% (n = 98,000); AID 739;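 also: yeast cells grown in 1536-well plates; yeast grown about 18 h at 30C before absorbance read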
CYP2C9 act: CYP2C9 (human) activation | activation factor at 5 µM | P11712 | actives 1.4% (n = 96,000) | AID 1024 | recombinant CYP2C9, luciferin-H conversion, luminescence; hits give high values; factor 1 = untreated enzyme, 0 = blocked;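 active = activation factor of 2 or more for CYP2C9 at a 5 µM dose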;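 also: 0 = sulfaphenazole-blocked wells and 1 = vehicle-only wells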
Target sequence (P11712 whole entry, looked up): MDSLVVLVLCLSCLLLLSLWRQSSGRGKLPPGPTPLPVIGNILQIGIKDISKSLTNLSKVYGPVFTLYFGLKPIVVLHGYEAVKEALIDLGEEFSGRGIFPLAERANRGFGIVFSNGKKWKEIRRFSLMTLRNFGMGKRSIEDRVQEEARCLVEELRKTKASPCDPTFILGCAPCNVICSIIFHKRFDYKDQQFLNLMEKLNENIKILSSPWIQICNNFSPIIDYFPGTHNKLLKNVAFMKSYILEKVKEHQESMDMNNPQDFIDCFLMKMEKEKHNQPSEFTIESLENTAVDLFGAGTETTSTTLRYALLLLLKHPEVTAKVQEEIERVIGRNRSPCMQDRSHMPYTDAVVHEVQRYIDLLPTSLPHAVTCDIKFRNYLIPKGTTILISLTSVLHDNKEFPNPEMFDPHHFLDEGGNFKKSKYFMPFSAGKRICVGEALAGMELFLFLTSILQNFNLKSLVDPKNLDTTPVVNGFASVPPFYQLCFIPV
CYP2C19 activ: increases human CYP2C19 enzyme activity; P33261; recombinant CYP2C19, luciferin-H EGE luminescence; hits give high values; 0 = fully inhibited enzyme, 1 = untreated enzyme; activation factor at 5 µM; 96,000 tested, under 10 active;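 active = activation factor of at least 2 at 5 µM in the primary screen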;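 also: 0 = wells with 2.5 mM tranylcypromine and 1 = vehicle-only wells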
CYP2C9 inhib: human CYP2C9 inhibition; P11712; CYP2C9 Supersomes, luciferin-H conversion, luminescence; inhibition, % at 5 µM; actives 20% (n = 96,000); AID 777;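 active = blocking of liver enzyme CYP2C9 beyond about 50% at 5 µM, limit read from the data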
CYP2C19 inh: inhibitors of human CYP2C19; P33261; CYP2C19 Supersomes, luciferin-H EGE luminescence, 30 min; inhibition, % at 5 µM; actives 21% (n = 96,000); AID 778;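 active = CYP2C19 inhibition above a set limit at 5 µM in the primary screen, cut at about 50% in these data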;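 also: plate controls were negative control wells for no effect and 2.5 mM tranylcypromine positive control for full effect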
An asterisk follows results filed as active; . = not tested or not shown. In the library only some 32% were active in any assay of this set; here they are far more common. Rule as the data show it, unless noted: active = inhibition above about 30%; inactive = the rest.

SMILES	PostGolgi ctrl	PostGolgi yeast	CYP2C9 act	CYP2C19 activ	CYP2C9 inhib	CYP2C19 inh
CCC(=O)N1CCc2cc(S(=O)(=O)N3CCN(c4ccccn4)CC3)ccc21	7	0	0.7	0.8	28	19
O=C(CN(C(=O)CCC(=O)Nc1nccs1)c1ccc(F)c(Cl)c1)NCc1ccco1	2	2	0.7	0.2	27	76*
CCn1c(SCCC(=O)Nc2ccccc2)nnc1-c1ccc(OC)cc1	3	2	0.4	0.1	62*	93*
CCOC(=O)c1oc2ccc(S(=O)(=O)Nc3ccc4c(c3)n(C)c(=O)n4C)cc2c1C	6	-2	0.1	0.2	94*	79*
CCOc1cc(S(=O)(=O)N2CCC(Cc3ccccc3)CC2)c(OCC)cc1-n1cnnn1	10	3	0.3	0.5	73*	53*
Cc1ccc(Cn2c(CN3CC(C)OC(C)C3)nc3c2c(=O)n(C)c(=O)n3C)cc1 (centres undefined)	10	2	0.8	0.8	15	19
Cc1ccccc1NC(=O)c1c(-c2ccccc2)noc1C	11	5	1	0.5	-2	52*
CCOC(=O)N1CCC(NC(=O)Cn2cc3c(n2)CCCC3)CC1	6	4	1.1	0.6	-6	45
C=C(C)Cn1c(SCC(=O)O)nc2c1c(=O)[nH]c(=O)n2C	1	0	1.1	1.1	-6	-10
CCOC(=O)c1c(-c2ccccc2)oc2ccc(OC(C)=O)cc12	32*	-7	0.7	0.6	29	41
CCN(CC)C(=O)CSc1nnc(CCCCCNC(=O)OC(C)(C)C)o1	3	-1	0.7	1	28	1
CCOC(=O)c1sc2ccccc2c1OC(=O)c1ccccc1	27	3	0.1	0.2	90*	85*
CN1C(=O)C2(OCC(COc3ccc(Cl)cc3)O2)c2ccccc21 (centres undefined)	17	-2	1.1	0.7	-8	32
CCCCNC(=O)c1nnn(-c2ccccc2)c1N	-1	1	.	.	.	.
CCCCC(CC)C(=O)NCCc1ccc(S(N)(=O)=O)cc1 (centres undefined)	-5	19	0.4	0.9	59*	9
Cc1cc(C)nc(SCCn2c(N3CCCCC3)nc3c2c(=O)n(C)c(=O)n3C)n1	16	7	0.9	1.1	11	-10
CN(C)c1ccc(CNn2cnnc2SCc2ccc(F)cc2)cc1	9	-2	0.4	0	63*	98*
O=S(=O)(c1ccc(Cl)nc1)N1CCN(Cc2ccc3c(c2)OCO3)CC1	-2	22	0.3	0.4	74*	63*
O=C1NC(=Nc2cccc(Cl)c2)SC1Cc1cccc(Cl)c1Cl (centres undefined)	48*	-7	0.8	0.9	22	10
O=C(C1CCCN(S(=O)(=O)Cc2ccccc2)C1)N1CCc2ccccc21 (centres undefined)	4	6	0.9	0.8	8	24
COC(=O)c1ccc(Cn2nc(C)cc2C)cc1	7	2	1	0.1	-4	93*
COCCSc1ccccc1C(=O)N1CCN(Cc2ccc3c(c2)OCO3)CC1	7	-4	0.8	0.9	19	12
Cc1ccccc1C(=O)c1c[nH]c(C(N)=O)c1	7	8	1	1.1	1	-11
COCc1nnc(NS(=O)(=O)c2ccc(Br)cc2)s1	7	9	0.4	1.1	57*	-13
Clc1ccc(Cc2ccc(Cl)nn2)c(Cl)c1	10	9	0.8	0.3	21	73*
SMILES	PostGolgi ctrl	PostGolgi yeast	CYP2C9 act	CYP2C19 activ	CYP2C9 inhib	CYP2C19 inh
Cc1ccoc1C(=O)Nc1ccc(CC(=O)O)cc1	7	-12	1.1	0.8	-7	15
O=c1c2[nH]c3ccccc3c2ncn1CCN1CCCCC1	8	-3	1.1	0.9	-6	15
N#Cc1cc(N)ccc1Sc1ccccc1	0	23	2*	0.5	-104	46
COc1ccc2nc(C)cc(SCC(=O)N/N=C/c3cccc4ccccc34)c2c1	0	0	0.5	1	54*	1
O=C1CCCC2=C1C(c1ccco1)Nc1ccc(C(=O)c3ccccc3)cc1N2 (centres undefined)	4	-5	0.7	0.7	32	34
COc1cc(-c2nn3c(-c4cccnc4)nnc3s2)cc(OC)c1OC	12	3	0.6	0.3	40	66*
Cc1ccc(CC(=O)NC(C)CCc2ccccc2)cc1 (centres undefined)	9	-16	0.3	0.6	71*	37
Fc1ccccc1CN1CCCCCCC1	4	7	0.9	0.7	9	34
CCCCNC(=O)C(NS(=O)(=O)c1cccc2nsnc12)c1ccccc1 (centres undefined)	0	-3	0.6	0.8	42	20
O=C(N1CCCC1)C12CCC3CC(CC(C3)C1)C2	3	6	0.9	0.7	8	26
OCC1(c2cc(C(F)(F)F)n[nH]2)CCCCC1	3	10	0.8	0.8	22	22
COCCCNC(=O)Cn1cc(C(C)=O)c2ccccc21	12	-10	0.9	1	11	4
CC1(C)CC2(CCO1)N1CC3(C)CN2CC(C)(C1)C3O (centres undefined)	0	6	0.5	0.9	52*	8
CS(=O)(=O)Nc1ccccc1C(=O)N1CCN(c2ccccc2)CC1	-4	6	1	0.3	-1	71*
CC(=O)OC(/C(O)=C(\C#N)c1nc2ccccc2[nH]1)c1ccccc1 (centres undefined)	5	-5	0.3	0.7	66*	34
Cc1nn(-c2cccc(Cl)c2)c2nc(-c3ccco3)cc(C(=O)O)c12	5	-5	0.1	1.1	90*	-5
C=CCn1c(Cc2cccs2)nnc1SCC(=O)Nc1cccc(OC)c1	-2	1	0.7	0.6	31	44
Cc1cc(C)n(-c2ncc(-c3ccccc3)nn2)n1	14	0	1.2	0.9	-15	12
COC(=O)C(NC(=O)c1ccc(F)cc1)(Nc1ncc(S(=O)(=O)c2ccc([N+](=O)[O-])cc2)s1)C(F)(F)F (centres undefined)	1	4	0.1	0.5	88*	50*
CC(=O)N(Cc1c(C)nn(-c2ccccc2)c1Cl)c1ccc(Cl)cc1	35*	15	0.5	0.1	49	90*
Cc1ccc(OCC(=O)NN=C2c3ccccc3-c3ccccc32)cc1	1	-2	1.1	1	-7	4
COC(=O)COc1ccc(S(=O)(=O)Nc2ccccc2SC)cc1	6	-3	.	.	.	.
O=S(=O)(c1ccccc1)N1CCN(c2nc3ccccc3s2)CC1	17	29	1.1	0.9	-8	12
CCCCn1nnnc1SCC(=O)NCc1ccccc1	3	-4	0.9	0.6	13	42
Cn1c(SCc2ccccc2)nnc1-c1ccncc1	10	17	0.7	0.1	34	91*
COC(=O)c1cc2c(-c3ccccc3)cc3ccccn3c-2c1C(=O)OC	43*	6	0.7	0.9	30	10
